Here are results for 17 sequences from paper PMC5700166.

What all share (test): protein-binding microarray (PBM); PBM: ~300 nM protein, 6 mM HEPES pH 7.8, 80 mM KCl, 0.5 mM EDTA, 0.5 mM EGTA, 6% glycerol, 35 ng/ul poly-dIdC, 1% milk, 1 h, room temperature; Ap Aiptasia and Nv Nematostella (sea anemones) / Co Capsaspora / Aq Amphimedon (sponge) / Dm Drosophila / Hu human; RHD is the Rel homology domain; high values mean tight binding
Holding throughout (settings): dsDNA, one strand shown

One assay has as its target T1, GST-Ap-NF-kB RHD (Exaiptasia pallida (Aiptasia), UniProt A0A913YAJ5 2-422).
T1 sequence: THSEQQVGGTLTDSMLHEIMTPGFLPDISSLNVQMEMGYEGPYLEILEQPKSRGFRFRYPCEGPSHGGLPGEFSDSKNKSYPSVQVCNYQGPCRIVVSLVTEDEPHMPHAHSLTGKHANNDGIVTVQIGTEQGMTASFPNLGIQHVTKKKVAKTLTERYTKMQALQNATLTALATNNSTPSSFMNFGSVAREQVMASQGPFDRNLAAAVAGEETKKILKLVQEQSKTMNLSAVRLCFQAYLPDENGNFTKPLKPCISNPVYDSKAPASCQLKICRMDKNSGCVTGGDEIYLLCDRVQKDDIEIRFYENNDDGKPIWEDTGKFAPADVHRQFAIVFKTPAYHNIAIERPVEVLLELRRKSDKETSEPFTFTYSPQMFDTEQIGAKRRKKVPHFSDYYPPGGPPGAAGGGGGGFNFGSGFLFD

The target of assay [1] is T2, GST-Nv-NF-kB (Cys allele) (Nematostella vectensis, UniProt E5G601 2-411).
T2 sequence: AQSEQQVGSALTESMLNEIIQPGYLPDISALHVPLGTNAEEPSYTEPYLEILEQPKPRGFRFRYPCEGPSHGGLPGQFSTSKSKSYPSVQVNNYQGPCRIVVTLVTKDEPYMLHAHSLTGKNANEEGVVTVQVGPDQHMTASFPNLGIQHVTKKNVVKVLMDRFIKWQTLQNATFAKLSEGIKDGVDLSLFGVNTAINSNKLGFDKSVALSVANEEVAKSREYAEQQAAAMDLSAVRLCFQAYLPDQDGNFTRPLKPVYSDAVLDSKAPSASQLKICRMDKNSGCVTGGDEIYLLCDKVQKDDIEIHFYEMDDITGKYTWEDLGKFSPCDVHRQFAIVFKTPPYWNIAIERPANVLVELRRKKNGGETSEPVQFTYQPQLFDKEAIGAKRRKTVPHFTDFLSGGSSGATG

In assay [2] the target is T3, GST-Nv-NF-kB (Ser allele) (Nematostella vectensis, UniProt A7UNT2 2-411).
T3 sequence: T2 sequence with Q21R, C66S, S207N, E215Q, V217A, E225K, A268E, D399E

The next assay concerns the target T4, GST-Co-NF-kB (Capsaspora owczarzaki, UniProt F1ARL5 200-546).
T4 sequence: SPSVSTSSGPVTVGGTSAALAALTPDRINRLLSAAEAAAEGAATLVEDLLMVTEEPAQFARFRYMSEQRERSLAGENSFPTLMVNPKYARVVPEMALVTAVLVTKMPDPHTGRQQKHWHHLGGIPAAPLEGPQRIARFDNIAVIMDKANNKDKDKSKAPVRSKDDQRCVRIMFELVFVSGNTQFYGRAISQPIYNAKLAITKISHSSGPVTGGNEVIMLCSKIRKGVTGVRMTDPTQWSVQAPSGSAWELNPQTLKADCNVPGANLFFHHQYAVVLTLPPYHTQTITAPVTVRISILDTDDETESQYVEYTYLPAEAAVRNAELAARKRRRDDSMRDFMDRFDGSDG

In another assay the target is T5, GST-Dm-Relish (Drosophila melanogaster, UniProt Q94527 99-473).
T5 sequence: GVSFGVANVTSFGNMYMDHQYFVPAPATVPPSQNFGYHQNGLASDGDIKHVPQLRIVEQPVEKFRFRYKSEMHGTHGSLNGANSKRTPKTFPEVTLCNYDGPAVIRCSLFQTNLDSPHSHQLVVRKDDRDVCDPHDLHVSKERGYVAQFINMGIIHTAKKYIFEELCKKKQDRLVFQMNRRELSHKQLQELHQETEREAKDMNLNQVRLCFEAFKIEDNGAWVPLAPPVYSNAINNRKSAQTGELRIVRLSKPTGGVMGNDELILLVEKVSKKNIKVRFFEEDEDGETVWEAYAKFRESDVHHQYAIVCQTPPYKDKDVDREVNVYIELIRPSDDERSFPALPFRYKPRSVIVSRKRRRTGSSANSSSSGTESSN

For the next assay, the target named is T6, GST-Aq-NF-kB (Amphimedon queenslandica, UniProt A9Y5G7 2-389).
T6 sequence: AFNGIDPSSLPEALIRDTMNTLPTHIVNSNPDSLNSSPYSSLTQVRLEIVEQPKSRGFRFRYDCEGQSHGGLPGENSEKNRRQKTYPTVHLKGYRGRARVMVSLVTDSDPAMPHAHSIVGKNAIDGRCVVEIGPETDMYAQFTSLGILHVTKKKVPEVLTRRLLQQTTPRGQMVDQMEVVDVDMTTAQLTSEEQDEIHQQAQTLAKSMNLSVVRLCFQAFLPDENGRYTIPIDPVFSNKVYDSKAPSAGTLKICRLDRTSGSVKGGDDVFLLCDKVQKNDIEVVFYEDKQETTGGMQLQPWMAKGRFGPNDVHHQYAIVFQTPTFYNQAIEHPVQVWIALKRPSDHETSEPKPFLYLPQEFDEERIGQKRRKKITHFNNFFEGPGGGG

A further assay concerns the target GST-Hu-p50 (Homo sapiens, UniProt P19838 7-356).

Where a chain is given by its changes, count along the chain named.

Sequence of GST-Hu-p50 (P19838 7-356): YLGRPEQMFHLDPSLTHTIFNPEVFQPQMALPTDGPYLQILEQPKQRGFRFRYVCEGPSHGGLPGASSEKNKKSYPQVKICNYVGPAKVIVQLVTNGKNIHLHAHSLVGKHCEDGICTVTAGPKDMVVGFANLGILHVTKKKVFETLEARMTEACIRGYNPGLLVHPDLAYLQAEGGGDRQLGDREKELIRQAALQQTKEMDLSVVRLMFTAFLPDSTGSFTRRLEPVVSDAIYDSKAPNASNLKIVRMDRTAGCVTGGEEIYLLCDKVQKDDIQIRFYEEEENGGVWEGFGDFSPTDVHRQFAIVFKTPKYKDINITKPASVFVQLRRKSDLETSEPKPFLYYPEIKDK

Regarding “CCGATTAACATCAGGGAATGCCCTGATGTTAATCGGGTCTTGATTCGCTTGACGCTGCTG”, the binding signal was 5.58 z-score in the assay with GST-Ap-NF-kB RHD; 7.18 z-score in assay [1]; 4.19 z-score in assay [2]; 1.43 z-score in the assay with GST-Co-NF-kB; 7.7 z-score with GST-Dm-Relish; 7.91 z-score with GST-Aq-NF-kB. The same sequence gave a binding signal in the assay with GST-Hu-p50 of 3.67 z-score.
Consider “CCGATTAACATCAAAATTTACCCTGATGTTAATCGGGTCTTGATTCGCTTGACGCTGCTG”, for which the binding signal in the assay with GST-Ap-NF-kB RHD came to 3.17 z-score; in assay [1], 5.04 z-score; in assay [2] it was 6.15 z-score; with GST-Co-NF-kB, 4.27 z-score; with GST-Dm-Relish, 4.47 z-score; in the assay with GST-Aq-NF-kB, 5.23 z-score. This sequence came in with a binding signal with GST-Hu-p50 of 4.09 z-score.
With “CCGATTAACATCACCCCACCCCCTGATGTTAATCGGGTCTTGATTCGCTTGACGCTGCTG”, the binding signal with GST-Ap-NF-kB RHD is 3.67 z-score; in assay [1], 2.66 z-score; in assay [2], 3.49 z-score; with GST-Co-NF-kB it was 3.94 z-score; in the assay with GST-Dm-Relish, 4.21 z-score; with GST-Aq-NF-kB, 3.4 z-score. In the assay with GST-Hu-p50, this sequence yielded a binding signal of 3.36 z-score.
As for “CCGATTAACATCACAGAAATCCCTGATGTTAATCGGGTCTTGATTCGCTTGACGCTGCTG”, the binding signal was found to be 4.33 z-score with GST-Ap-NF-kB RHD; 3.88 z-score in assay [1]; 3.79 z-score in assay [2]; 1.43 z-score with GST-Co-NF-kB; 5.77 z-score in the assay with GST-Dm-Relish; 3.9 z-score in the assay with GST-Aq-NF-kB. Further, in the assay with GST-Hu-p50, the binding signal amounted to 3.37 z-score.
As for “CCGATTAACATCAGGGGCCCCCCTGATGTTAATCGGGTCTTGATTCGCTTGACGCTGCTG”, the binding signal with GST-Ap-NF-kB RHD came to 7.09 z-score; in assay [1], 3.78 z-score; in assay [2], 2.88 z-score; in the assay with GST-Co-NF-kB, 3.01 z-score; with GST-Dm-Relish, 7.07 z-score; with GST-Aq-NF-kB, 7.54 z-score. For the same sequence, the binding signal with GST-Hu-p50 was 4.57 z-score.
In the case of “CCGATTAACATCAAGATACCCCCTGATGTTAATCGGGTCTTGATTCGCTTGACGCTGCTG”, the binding signal was 7.1 z-score with GST-Ap-NF-kB RHD; 4.31 z-score in assay [1]; 5.25 z-score in assay [2]; 4.96 z-score with GST-Co-NF-kB; 4.14 z-score with GST-Dm-Relish; 4.36 z-score with GST-Aq-NF-kB. For the same sequence, the binding signal with GST-Hu-p50 amounted to 4.66 z-score.
In the case of “CCGATTAACATCAGGGGGTCCACTGATGTTAATCGGGTCTTGATTCGCTTGACGCTGCTG”, the binding signal with GST-Ap-NF-kB RHD worked out at 4.33 z-score; in assay [1] it was 2.44 z-score; in assay [2], 2.96 z-score; with GST-Co-NF-kB it was 1.99 z-score; in the assay with GST-Dm-Relish, 7.96 z-score; with GST-Aq-NF-kB, 4.83 z-score. In the assay with GST-Hu-p50, this sequence returned a binding signal of 3.28 z-score.
As to “CCGATTAACATCAACAAATCCCCTGATGTTAATCGGGTCTTGATTCGCTTGACGCTGCTG”, the binding signal with GST-Ap-NF-kB RHD turned out to be 7.43 z-score; in assay [1] it was 7.95 z-score; in assay [2], 10.9 z-score; in the assay with GST-Co-NF-kB, 4.14 z-score; with GST-Dm-Relish, 6.61 z-score; with GST-Aq-NF-kB, 5.53 z-score. Moreover, the binding signal in the assay with GST-Hu-p50 came out at 7.22 z-score.
In the case of “CCGATTAACATCAGAGATTCCCCTGATGTTAATCGGGTCTTGATTCGCTTGACGCTGCTG”, the binding signal with GST-Ap-NF-kB RHD was 8.42 z-score; in assay [1], 9.61 z-score; in assay [2] it was 10.1 z-score; in the assay with GST-Co-NF-kB, 6.66 z-score; in the assay with GST-Dm-Relish, 6.36 z-score; in the assay with GST-Aq-NF-kB, 7.04 z-score. In the assay with GST-Hu-p50, this sequence showed a binding signal of 6.76 z-score.
For the sequence “CCGATTAACATCAGGGGATGCACTGATGTTAATCGGGTCTTGATTCGCTTGACGCTGCTG”, the binding signal in the assay with GST-Ap-NF-kB RHD was 4.3 z-score; in assay [1] it was 4.83 z-score; in assay [2], 6.02 z-score; with GST-Co-NF-kB, 2.97 z-score; with GST-Dm-Relish, 9.57 z-score; in the assay with GST-Aq-NF-kB, 5.85 z-score. The sequence also yielded a binding signal in the assay with GST-Hu-p50 of 4.77 z-score.
In the case of “CCGATTAACATCAAATTCCCAACTGATGTTAATCGGGTCTTGATTCGCTTGACGCTGCTG”, the binding signal with GST-Ap-NF-kB RHD was 2.17 z-score; in assay [1] it was 3.56 z-score; in assay [2], 3.7 z-score; in the assay with GST-Co-NF-kB it was 2.15 z-score; with GST-Dm-Relish it was 3.39 z-score; with GST-Aq-NF-kB, 2.22 z-score. Further, the binding signal in the assay with GST-Hu-p50 stood at 2.66 z-score.
Take “CCGATTAACATCAGGGGATTGCATGATGTTAATCGGGTCTTGATTCGCTTGACGCTGCTG”: the binding signal in the assay with GST-Ap-NF-kB RHD is 5.77 z-score; in assay [1], 5.89 z-score; in assay [2] it was 6.93 z-score; with GST-Co-NF-kB, 2.38 z-score; in the assay with GST-Dm-Relish, 4.62 z-score; with GST-Aq-NF-kB, 4.23 z-score. This sequence gave a binding signal in the assay with GST-Hu-p50 of 5.31 z-score.
“CCGATTAACATCAAGGTTCCCCCTGATGTTAATCGGGTCTTGATTCGCTTGACGCTGCTG”: the binding signal with GST-Ap-NF-kB RHD was 8.03 z-score; in assay [1], 6.89 z-score; in assay [2], 7.86 z-score; in the assay with GST-Co-NF-kB, 9.24 z-score; with GST-Dm-Relish it was 5.67 z-score; with GST-Aq-NF-kB, 5.62 z-score. This sequence also yielded a binding signal with GST-Hu-p50 of 5.92 z-score.
As to “CCGATTAACATCAGGGGACTCACTGATGTTAATCGGGTCTTGATTCGCTTGACGCTGCTG”, the binding signal worked out at 5.12 z-score with GST-Ap-NF-kB RHD; 4.13 z-score in assay [1]; 4.07 z-score in assay [2]; 3.05 z-score with GST-Co-NF-kB; 8.85 z-score in the assay with GST-Dm-Relish; 4.46 z-score with GST-Aq-NF-kB. In addition, in the assay with GST-Hu-p50, the binding signal was found to be 4.32 z-score.
For “CCGATTAACATCACCCTTTCCCCTGATGTTAATCGGGTCTTGATTCGCTTGACGCTGCTG”, the binding signal was found to be 4.99 z-score in the assay with GST-Ap-NF-kB RHD; 5.19 z-score in assay [1]; 7.16 z-score in assay [2]; 5.72 z-score with GST-Co-NF-kB; 1.82 z-score with GST-Dm-Relish; 4.33 z-score with GST-Aq-NF-kB. Besides, in the assay with GST-Hu-p50, the binding signal is 3.91 z-score.
With “CCGATTAACATCAAAATTTCCCTTGATGTTAATCGGGTCTTGATTCGCTTGACGCTGCTG”, the binding signal came to 5.11 z-score with GST-Ap-NF-kB RHD; 8.26 z-score in assay [1]; 7.99 z-score in assay [2]; 5.01 z-score with GST-Co-NF-kB; 4.81 z-score with GST-Dm-Relish; 7.6 z-score in the assay with GST-Aq-NF-kB. In the assay with GST-Hu-p50, this sequence had a binding signal of 5.41 z-score.
“CCGATTAACATCACACTACCCCCTGATGTTAATCGGGTCTTGATTCGCTTGACGCTGCTG”: the binding signal was determined as 4.66 z-score in the assay with GST-Ap-NF-kB RHD; 2.12 z-score in assay [1]; 4.06 z-score in assay [2]; 3.89 z-score with GST-Co-NF-kB; 1.77 z-score with GST-Dm-Relish; 2.65 z-score in the assay with GST-Aq-NF-kB. For the same sequence, the binding signal with GST-Hu-p50 is 3.3 z-score.
